Experimental data as given in PMC4336329 (PLoS ONE, 2015).
Screen size: about 310,000 compounds; about 14,000 (4.5%) showed an effect of 50% or more. Effects have a minus sign here. The list comes from a sample in which strong results are over-represented; it also holds similar structures and randomly drawn compounds.

biological target: human ether-à-go-go-related gene (hERG) potassium channel (human, UniProt Q12809); assay: primary screen, population patch clamp on CHO cells stably expressing hERG; higher = less effect of the substance
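Note: peak tail current of the secondary pulse compared with the same well before compound.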

Chain of human ether-à-go-go-related gene (hERG) potassium channel (Q12809 whole entry, looked up): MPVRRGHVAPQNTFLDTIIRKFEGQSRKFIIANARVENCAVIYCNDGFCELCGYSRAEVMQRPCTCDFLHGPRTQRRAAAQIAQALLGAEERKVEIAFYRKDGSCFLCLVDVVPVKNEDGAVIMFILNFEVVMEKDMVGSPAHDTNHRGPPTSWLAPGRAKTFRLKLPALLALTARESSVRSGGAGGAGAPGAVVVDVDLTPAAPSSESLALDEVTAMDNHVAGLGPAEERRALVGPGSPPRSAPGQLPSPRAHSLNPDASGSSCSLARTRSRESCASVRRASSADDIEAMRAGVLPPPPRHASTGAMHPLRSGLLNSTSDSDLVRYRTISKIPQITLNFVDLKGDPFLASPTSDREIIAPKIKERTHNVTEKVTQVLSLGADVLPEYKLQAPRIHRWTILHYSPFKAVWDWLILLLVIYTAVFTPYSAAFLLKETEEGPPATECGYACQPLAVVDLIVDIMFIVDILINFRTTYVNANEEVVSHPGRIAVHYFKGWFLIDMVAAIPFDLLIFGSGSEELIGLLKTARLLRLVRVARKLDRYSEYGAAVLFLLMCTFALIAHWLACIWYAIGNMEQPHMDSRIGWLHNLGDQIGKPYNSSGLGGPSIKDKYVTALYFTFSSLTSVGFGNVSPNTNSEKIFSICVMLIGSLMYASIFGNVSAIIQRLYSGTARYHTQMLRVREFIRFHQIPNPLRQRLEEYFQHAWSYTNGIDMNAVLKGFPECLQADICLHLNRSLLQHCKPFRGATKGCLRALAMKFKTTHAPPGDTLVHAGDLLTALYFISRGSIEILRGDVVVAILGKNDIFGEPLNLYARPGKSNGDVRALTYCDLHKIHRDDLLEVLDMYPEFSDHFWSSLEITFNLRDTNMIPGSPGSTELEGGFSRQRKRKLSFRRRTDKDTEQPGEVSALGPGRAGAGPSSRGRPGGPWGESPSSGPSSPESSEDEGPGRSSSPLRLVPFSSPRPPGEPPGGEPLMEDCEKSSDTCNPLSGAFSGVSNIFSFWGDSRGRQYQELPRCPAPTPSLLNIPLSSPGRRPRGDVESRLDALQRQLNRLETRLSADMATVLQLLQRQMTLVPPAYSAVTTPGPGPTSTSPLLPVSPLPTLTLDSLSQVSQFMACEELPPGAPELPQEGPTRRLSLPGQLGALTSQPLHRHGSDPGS

Row | SMILES | hERG current change (%, negative = inhibition) at 10uM [%]
1 | COCCn1nnnc1C(c1ccc(OC)cc1OC)N1CCN(c2ccccc2)CC1 (stereo not shown) | -70.8
2 | O=C(NCc1ccco1)c1ccc(Cn2cc([N+](=O)[O-])cn2)o1 | -10.3
3 | CCc1sc(C(=O)N2CCN(c3ccc(F)cc3)CC2)cc1C | -16.3
4 | Cc1ccccc1N/N=C/c1ccc(N2CCOCC2)cc1 | -2.55
5 | Cc1cc(Br)c(S(=O)(=O)NCCN2CCOCC2)cc1C | 7.8
6 | Cc1ccc(C(=O)N2CCN(c3ncc(C(F)(F)F)cc3Cl)CC2)s1 | -59.8
7 | CCCCCC1CC(CC(=O)Nc2nncs2)C(=O)O1 (stereo not shown) | -8.91
8 | O=C(N/N=C\c1cc(Br)cs1)c1ccncc1 | -6.73
9 | C=C(C)COc1ccc2c(C)c(CC(=O)N3C[C@H]4C[C@@H](C3)c3cccc(=O)n3C4)c(=O)oc2c1 | -48.5
10 | O=S(=O)(NCCC(c1ccc(F)cc1)c1ccco1)c1ccccc1 (stereo not shown) | -7.77
11 | CC1(C)OC(=O)C(=CNc2cccc(C(=O)O)c2)C(=O)O1 | 18.7
12 | CCOC(=O)c1ccc(NC(=O)c2ccc(OC(C)C)c(OC)c2)cc1 | -3.47
13 | COC1(OC)N=C(N)C2(C#N)C(c3ccccc3)NC(C)=CC12C#N (stereo not shown) | 2.16
14 | O=C(N/N=C/c1ccco1)C1CCCC1 | 22.1
15 | CCCC(=O)Nc1nnc(SCC(=O)NCc2cccs2)s1 | 8.39
16 | CC(=O)c1cccc(NC(=O)/C(=C\c2ccco2)NC(=O)c2cccs2)c1 | -9.8
17 | Cc1ccc2nc(-c3ccc4c(c3)OCCO4)cn2c1 | -16
18 | COc1ccccc1CNS(=O)(=O)c1c(C(=O)N2CCCCC2)c(C)n(C)c1C | 5.51
19 | Cc1nn(CC(=O)NCCCN2CCN(C)CC2)c(=O)c2cc(-c3ccccc3)nn12 | 0.586
20 | CC(C)(CO)C(O)C(=O)NCCCO (stereo not shown) | 11.5
21 | COC(=O)CSc1nn(-c2ccc(F)cc2)c(=S)s1 | -2.71
22 | Cc1cc(C)cc(NC(=S)N(C)C)c1 | -5.83
23 | Clc1ncnc2scc(-c3ccc(Br)cc3)c12 | 7.97
24 | Cc1cccc(-n2cc(CN3CCCN(C=O)CC3)c(-c3cccc(F)c3)n2)c1 | -10.8

Row | SMILES | hERG current change (%, negative = inhibition) at 10uM [%]
25 | Cc1ccc(C2=NN(CC(=O)O)C(=O)CC2)cc1 | -51.4
26 | NC(=O)c1cc([N+](=O)[O-])ccc1N1CCCCC1 | -17.2
27 | CC(C)(C)C(=O)Nc1ccc(N=Nc2ccccc2)cc1 | -0.305
28 | O=C(C1=COCCO1)N1CCN(C(c2ccccc2)c2ccccc2)CC1 | -7.48
29 | CCOc1ccc2nc(CN3CCN(Cc4ccccc4OCC)C(CCO)C3)ccc2c1 (stereo not shown) | -56.9
30 | Cc1cc(=O)n(Cc2ccccc2)c2ccccc12 | 4.79
31 | O=C(c1cccnc1)N1N=C(C2CCCCC2)CC1(O)C(F)(F)F (stereo not shown) | -0.742
32 | Cc1c(CCOC(=O)CC23CC4CC(CC(C4)C2)C3)sc[n+]1CC(=O)c1ccc(Br)cc1.[Br-] | -75.1
33 | CCCCOC(=O)Cn1c(=N)n(CCN(CC)CC)c2ccccc21 | -52.3
34 | CSc1ccc(CN2CCC(C(=O)NCc3ccc(C)cc3)CC2)cc1.O=C(O)C(=O)O | -87.6
35 | COc1ccc2c(COC(=O)CNS(=O)(=O)c3ccc(C)c(C)c3)cc(=O)oc2c1 | -57.7
36 | O=C(CCC(=O)NC1CCN(Cc2ccccc2)CC1)NCc1ccco1 | -1.88
37 | Cc1ccc(S(=O)(=O)Nc2cc(C(=O)N3CCC4(CC3)OCCO4)ccc2N2CCCCC2)cc1 | -51.3
38 | CCOc1cccc(-c2c(C(=O)N/N=C(\C)c3ccncc3)nnn2-c2nonc2N)c1 | -43.6
39 | CCC(NC(=O)c1ccccc1NC(=O)c1ccco1)C(=O)NNC(=O)c1ccncc1 (stereo not shown) | 8.86
40 | COc1cc(NC(=O)c2cccc(Br)c2)nc(OC)n1 | 3.34
41 | CC(C)NCCCCOc1ccc(Br)cc1Cl.O=C(O)C(=O)O | -64.6
42 | CC(C)n1c(O)c(N=NC(=O)C2COc3ccccc3O2)c2ccccc21 (stereo not shown) | 12.4
43 | O=C(NCCc1c[nH]c2ccccc12)C(=O)NCC(c1ccco1)N1CCN(c2ccc(F)cc2)CC1 (stereo not shown) | 7.65
44 | Cc1ccc(C(=O)N/C(=C\c2sccc2C)C(=O)NCc2ccncc2)cc1 | -30.5
45 | Cc1ccc(S(=O)(=O)N(C)c2ccc(OCC(=O)N3CCCCC3)cc2)cc1 | -10.5
46 | Nc1nc(Cl)nc2ccc(Br)cc12 | 7.87
47 | OCCOCCn1c(CCNc2nc(-c3ccc(F)cc3)cs2)nc2cc(C(F)(F)F)ccc21 | -61.1
48 | COC(=O)/C(=C1/Oc2ccc(C)cc2S1)C(F)(F)F | 32.8

Row | SMILES | hERG current change (%, negative = inhibition) at 10uM [%]
49 | O=C(c1ccccc1)c1c[nH]c(C(=O)NCCCn2ccnc2)c1 | 5.27
50 | O=C(COc1ccccc1Cl)c1ccc2c(c1)CCCC2 | -0.256
51 | Cc1nc2cc(NCc3ccc(Cl)cc3)ccc2n1C | -70.6
52 | S=C(Nc1ccc(Br)cc1)N1CCN(C2CCCCC2)CC1 | -17.3
53 | Cc1ccc(S(=O)(=O)CCC(=O)OCC(=O)c2c(N)n(CC(C)C)c(=O)n(C)c2=O)cc1 | -27.9
54 | CCn1ncc(S(=O)(=O)N2CCN(c3cccc(OC)c3)CC2)c1C | 5.68
55 | CN1CCN(Cc2cc(C(C)(C)C)c(O)c(C(C)(C)C)c2)CC1 | -15.1
56 | Cc1ccc(S[C@@H](CCN2CC[C@H](NC(=O)OCc3ccccc3)CCC2=O)c2ccccc2)cc1 | -26.1
57 | NCCNc1cc(N2CCCC2)ccc1[N+](=O)[O-] | 4.66
58 | Cc1ccn2c(=O)nc(SCC(=O)N3CCN(c4ccccc4)CC3)nc2c1 | -28.6
59 | O=C(O)CN(c1ccccn1)S(=O)(=O)c1ccccc1 | -8.38
60 | Cc1cc(C(=O)N/N=C/c2ccc(Cl)c([N+](=O)[O-])c2)c(C)n1-c1ccc(F)cc1 | -2.41
61 | CN(C)S(=O)(=O)c1ccc(NC(=O)Cn2ccsc2=N)cc1 | 13.7
62 | CC(=O)NCCC(=O)N(Cc1ccccc1)c1nc2c(C)cccc2s1 | -57.4
63 | C[C@H]1CN=C(Nc2ccccc2)N1CCc1ccccc1 | -9.89
64 | CCOC(=O)c1c[nH]c2c(C)ccc(Cl)c2c1=O | 20.9
65 | Cc1ccccc1-c1ncc(CN2CCN(C3CCCCC3)C(CCO)C2)cn1 (stereo not shown) | -17.4
66 | COc1ccc(CN(C)CCc2ccccn2)cc1OC.O=C(O)C(=O)O | -5.06
67 | COc1ccc(-c2[nH]ncc2CN2CCC(c3ccncc3)CC2)cc1F | -62.7
68 | CCNC(=O)N1CCC(n2nccc2NC(=O)CCOc2ccccc2)CC1 | 9.99
69 | O=C(c1cccc(Cl)c1)N1CCN(Cc2ccccc2F)CC1 | 10.1
70 | Cc1ccc2c(c1)nnn2C1CCN(CC(=O)NCc2ccccc2F)CC1 | -59.9
71 | CCN1CCN(CC2COc3ccccc3O2)CC1.Cl (stereo not shown) | -4.7
72 | COc1cc(NC(=O)c2cc3ccccc3o2)c(OC)cc1Br | 5.55

Row | SMILES | hERG current change (%, negative = inhibition) at 10uM [%]
73 | COc1ccc(-c2csc(-c3cccs3)n2)c(OC)c1 | 15.8
74 | COc1ccc(CCNC(=O)c2ccc(Cl)c(S(=O)(=O)N3CCCC3)c2)cc1 | -56.6
75 | C(=C\c1ccccc1)/C=N/Nc1ccc2nncn2n1 | -19.7
76 | Cc1ccc(C2(CCN)CCOC(C(C)C)C2)cc1 (stereo not shown) | 17
77 | COc1ccc(CCNC(=O)CSc2nn3c(=O)c(C)nnc3s2)cc1OC | 6.31
78 | COc1cccc(C2CC(=O)C3=C(C2)Nc2ccccc2N(C(=O)CCC(=O)O)C3c2ccc(F)cc2)c1 (stereo not shown) | 5.1
79 | CC(C)CCNC(=O)C(c1ccncc1)N(C(=O)Cn1nnc(-c2ccc(F)cc2)n1)c1ccccc1F (stereo not shown) | -24.2
80 | Cc1c(C)c2cc(Cl)c(OCC(=O)N3C[C@H]4C[C@@H](C3)c3cccc(=O)n3C4)cc2oc1=O | 1.78
81 | Cc1ccc(CNC(=S)NC2CCC(C(C)(C)C)CC2)cc1 (stereo not shown) | 10.8
82 | CC(=O)NCCc1nc2cc(NC(=O)Nc3ccccc3)ccc2n1C | -53.8
83 | O=C(NCc1ccco1)c1ccc(COc2ccc(Cl)cc2)cc1 | 0.911
84 | COc1ccc(-c2nc(N)n[nH]2)cc1OC | 18.9
85 | CCCCN(C)CCNC(=O)CSCc1ccc(C)cc1.O=C(O)C(=O)O | -37.5
86 | O=C(C1CCCCC1)N1CCC(c2nc3ccccc3[nH]2)CC1 | -5.51
87 | COc1ccc(N=C2SC(CC(=O)Nc3ccccc3)C(=O)N2CCN2CCOCC2)cc1 (stereo not shown) | -23.1
88 | COc1ccc(NC(=S)NC(=O)C2CCC2)cc1 | 7.29
89 | COC(=O)CCCc1nc2ccccc2s1 | 8.7
90 | O=C(Nc1ccc2ncccc2c1)c1cc(Cl)ccc1Cl | 12.6
91 | Cc1sc2nc(C(C)Nc3ccccc3N3CCOCC3)[nH]c(=O)c2c1C (stereo not shown) | 11.1
92 | N=c1c(C(=O)NCc2ccccc2)cc2c(=O)n3ccccc3nc2n1Cc1ccco1 | -76.4
93 | CC(C)(C)OC(=O)N/N=C/c1cn(-c2ccccc2)nc1-c1cccnc1 | -49.3
94 | CCN(CC)CCCN(C(=O)c1ccc(Br)cc1)c1nc(-c2ccc(OC)cc2)cs1.Cl | -73.2
